Source: PubChem
This is a sample that favours compounds with a hit; in the whole collection about 11% have one here.
USP30 inh: inhibitors of human USP30 deubiquitinase; Ubiquitin carboxyl-terminal hydrolase 30 (Homo sapiens), Q70CQ3; purified USP30, Ub-rhodamine cleavage fluorescence; inhibition, % at 25 µM; hit rate 5.3% among 47,000
USP28 inh: inhibitors of human USP28 deubiquitinase. Ubiquitin carboxyl-terminal hydrolase 28 (Homo sapiens), Q96RU2. purified USP28, Ub-rhodamine cleavage fluorescence, 30 min. inhibition, % at 25 µM. hit rate 3% among 47,000. AID 1645857, 2021
USP17 block: inhibitors of human USP17 deubiquitinase; Ubiquitin carboxyl-terminal hydrolase 17-like protein 5 (Homo sapiens), A8MUK1; purified USP17, Ub-rhodamine cleavage fluorescence, 3 h; inhibition, % at 50 µM; hit rate 6.5% among 47,000; AID 1645855, 2021
Target sequence (A8MUK1 whole entry, looked up): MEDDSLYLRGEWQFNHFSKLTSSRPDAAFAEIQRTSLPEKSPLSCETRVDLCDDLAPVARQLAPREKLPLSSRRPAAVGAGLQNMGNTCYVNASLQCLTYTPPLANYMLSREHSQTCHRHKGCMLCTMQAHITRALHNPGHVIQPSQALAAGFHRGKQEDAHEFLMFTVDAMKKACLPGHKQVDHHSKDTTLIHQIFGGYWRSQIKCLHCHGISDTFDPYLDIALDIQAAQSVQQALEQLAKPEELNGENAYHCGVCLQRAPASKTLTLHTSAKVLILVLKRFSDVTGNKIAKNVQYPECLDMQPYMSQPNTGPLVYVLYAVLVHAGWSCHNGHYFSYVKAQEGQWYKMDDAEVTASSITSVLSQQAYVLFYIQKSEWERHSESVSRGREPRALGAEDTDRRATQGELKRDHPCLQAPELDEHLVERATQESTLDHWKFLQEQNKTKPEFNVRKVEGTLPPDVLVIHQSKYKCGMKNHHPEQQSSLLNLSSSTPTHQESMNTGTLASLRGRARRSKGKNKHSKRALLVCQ
Of the large screens only hits and unclear results are named; the others gave an inactive call. No stated cut-off is given here; in the data, active means inhibition above about 30%; inactive means the rest.

Cc1ccccc1C(=O)Nc1ccc2cn(C)nc2c1	none
COc1ccc(CC(=O)Nc2ccc(Nc3cc(N4CCCC4)nc(C)n3)cc2)cc1	none
COc1ccccc1-c1cc2n(n1)CCN(C(=O)c1cc3ccccc3n1C)C2	none
CCCS(=O)(=O)Nc1ccc(-c2ccc3nnc(C)n3n2)cc1	none
CN(Cc1nc2ccccc2n1CCCOc1ccccc1)C(=O)c1ccco1	none
CC(C)(C)c1cc(C(=O)NC2CCCC2)nc2ccnn12	USP30 inh 31.0, USP17 block 31.2
CCCN(CCC)C(=O)CS(=O)Cc1nc(-c2ccc(OC)cc2)oc1C (centres undefined)	none
O=C(CN1c2ccccc2S(=O)(=O)c2ccccc21)Nc1ccc(F)cc1	none
O=C(O)c1ccc(N2C(=O)C3=C(C(c4ccc(Cl)cc4)=NCCN3)C2c2cccnc2)cc1 (centres undefined)	none
CC[C@@]1([C@@H]2O[C@@H]([C@H]3O[C@@](O)(CO)[C@H](C)C[C@@H]3C)C[C@@H]2C)CC[C@H]([C@]2(C)CC[C@]3(C[C@H](O)[C@@H](C)[C@@H]([C@@H](C)[C@@H](OC)[C@H](C)C(=O)O)O3)O2)O1	none
CCC1CCCCN1Cc1ccc(CNC(=O)CCc2nnc3ccc(N4CCCC4)nn23)o1 (centres undefined)	none
O=c1[nH]c(=O)n(Cc2ccccc2)c2c1CN(CCc1ccccc1)CN2	USP30 inh 35.6, USP17 block 35.0
CC(C)CN1C[C@H]2CCN(C(=O)c3ccncc3)CC[C@H]2S1(=O)=O	none
NC(=O)C1(N2CCCCC2)CCN(CC(=O)Nc2cc(Cl)ccc2Cl)CC1	USP30 inh 30.2
CCn1ccc2c(cc(C(=O)Nc3ccccc3C)n2C)c1=O	none (no result: USP17 block)
COc1ccc(-c2noc(CN3CCN(C(=O)c4ccccc4)CC3)n2)cc1OC	none
Cc1ccc(C(=O)Nc2nnc3n2CCCS3)cc1	USP28 inh 32.0
Cc1cccc(NC(=O)c2nnn(-c3ccccc3Cl)c2C)c1C	USP28 inh 39
CCc1cc(=O)oc2c(C)c(OCC(=O)N3CCC4(O)CCCCC4C3)ccc12 (centres undefined)	none
O=C(NCc1ccccc1F)c1c(O)c2cnn(Cc3ccccc3)c2[nH]c1=O	USP17 block 32.1
Cc1ccc(CNC(=O)CCc2c(C)nn(-c3cc(N4CCCCC4)ncn3)c2C)o1	none
CN(C)S(=O)(=O)c1ccc(N2CCCC2)c(C(=O)Nc2ccc(-c3cn4ccsc4n3)cc2)c1	USP30 inh 38, USP28 inh 32, USP17 block 52
CN(C)c1cc(C(=O)NC2CCCCC2)nc2ccnn12	none
Cc1ccc(-c2c(C(=O)Nc3ccc(S(N)(=O)=O)cc3)oc(=O)c3ccccc23)cc1	USP17 block 57
O=C(NCc1ccc(F)cc1)Nc1ccc(-c2nnc(-c3ccccc3)o2)cc1	USP17 block 72 (no result: USP30 inh, USP28 inh)
Cc1cccc(N2C(=O)CC(c3ccc4c(c3)OCO4)C3=C2COC3=O)c1 (centres undefined)	none
Cc1ccsc1C(=O)N1CCC(Nc2ncnc3c2CCC3)CC1	none
O=C(Cc1ccc(-c2ccccc2)cc1)Nc1ccccc1F	none
CCn1c(SCC(=O)N2CCc3ccccc32)nnc1-c1ccc(C)c(Cl)c1	USP17 block 32.6
O=C(NCc1ccc(Cl)cc1)C1CCN(c2cncnc2N2CCCC2)CC1	none
Cc1noc(COC2CCN(S(=O)(=O)c3cccc(F)c3)CC2)n1	none
COc1ccc(NC(=O)c2oc(=O)c3ccccc3c2-c2ccccc2)cc1	none
O=C(Cn1ccc2ccn(Cc3ccccc3)c2c1=O)NC1CCCC1	USP17 block 38.7
Cc1ccc(S(=O)(=O)N[C@H](C(=O)N2CCC(C(=O)N[C@@H](Cc3ccccc3)C(=O)O)CC2)C(C)C)cc1	USP30 inh 31.9
COc1ccc(Cl)cc1-n1nnc(C(=O)Nc2ccc(C)cc2C)c1C	USP17 block 31
Cc1ccc(-c2nc(C)sc2CC(=O)Nc2ccccc2N2CCOCC2)cc1	none
COc1ccc(CN(C(=O)c2ccc(-c3ccccc3)[nH]2)C(C(=O)NC2CCCCC2)c2ccc(F)cc2)cc1 (centres undefined)	none
Cc1noc(C2(NC(=O)c3cccc(F)c3)CCCCC2)n1	none
CCCCC(=O)N1CC(c2nc(-c3ccccc3)no2)C2(CCOCC2)C1 (centres undefined)	none
Cc1ccc(C(=O)NCC(=O)Nc2nc3ccccc3[nH]2)c(C)c1	USP17 block 57
COc1cccc(NC(=O)[C@H](C)NC(=O)c2cc3c(OC)c(OC)ccc3[nH]2)c1	USP17 block 46.6
CC1=C(c2ccc(F)cc2)S(=O)(=O)NC1=NCC(=O)Nc1ccc(F)cc1	USP30 inh 52.2
COc1ccccc1C(=O)N1CCN(Cc2c(C)noc2C)CC1	none
Cc1ccnc(NC(=O)c2cc(-c3cccnc3)n(-c3ccccc3)n2)c1	none
CC(C)N(C(=O)Cn1ncc2cccn2c1=O)C(C)C	none
CCOC(=O)c1cn(C2CC2)c2cc(N3CCNCC3)c([N+](=O)[O-])cc2c1=O	USP30 inh 57.6, USP28 inh 36.1
CN1C(=O)COc2ccccc2CCCC[C@@H]2[C@H]1CCCN2C(=O)c1n[nH]c2c1CCC2	USP30 inh 31
Cc1cc(OCC(=O)Nc2ccccc2F)nc(N2CCCCCC2)n1	none
Cc1cc2nc(C3CCN(C(=O)c4ccn(C)n4)CC3)cc(=O)n2[nH]1	none
O=C(c1ccccc1F)N1CCC(c2nc3ccccc3o2)CC1	none
O=S(=O)(c1ccc(-c2ccco2)cc1)C1CCN(CCc2ccccn2)CC1	USP17 block 30.7
COc1ccc(CC(=O)NCC2CCCCC2)cc1S(=O)(=O)N1CCOCC1	none (no result: USP17 block)
O=C(O)C1CCN(C(=O)c2ccc(Cl)c(S(=O)(=O)N3CCCCC3)c2)CC1	none
O=C1N(CCc2ccccc2)CC=CCC12CCCN(Cc1ccnc(N3CCCC3)n1)C2 (centres undefined)	none
Cc1nn(C)c(NC(=O)Nc2ccc(F)cc2F)c1C1=CCCCC1	none
O=C(Cc1ccc(Br)cc1)Nc1ccc2c(c1)OCO2	USP17 block 44
COc1ccc(OCc2nn3c(-c4ccccc4Cl)nnc3s2)cc1	USP30 inh 32
Cc1ccccc1OCc1nc2c3c(C)c(C)oc3ncn2n1	none
Cc1[nH]c(C)c(S(=O)(=O)NCc2ccco2)c1-c1nc(C2CC2)no1	none
CCCc1cc(C2CCCN2C(=O)c2cc(-c3ccccc3)no2)no1 (centres undefined)	USP30 inh 32
CC(C(=O)Nc1sc2c(c1C(N)=O)CCC2)N1CCCC1c1ccc2c(c1)OCCO2 (centres undefined)	none
Cc1nn(-c2ccc(F)cc2)cc1-c1noc(C(=O)NCc2ccccn2)n1	USP30 inh 85 (no result: USP17 block)
COc1ccc(CCn2cnc3scc(-c4ccccc4)c3c2=O)cc1OC	none
Cc1ccc(N2CC[C@H]3O[C@@H](C(=O)NCc4ccco4)CC[C@H]32)nn1	none
CC1CN(C(=O)c2cccn(Cc3c(Cl)cccc3Cl)c2=O)CC(C)O1 (centres undefined)	none
Cc1noc2nc(C)n(CC(=O)NCc3ccc4c(c3)OCO4)c(=O)c12	none
O=C(CCC(=O)N1CCOc2ccccc21)Nc1cc(F)ccc1F	none
